The results in this text go back to ChEMBL document CHEMBL1961873, “Compounds: GSK PKIS; Assays: Nanosyn kinase panel” (2012).

“And” between values parts separate entries of the source, which are not always exact repeats. Identical values can stand only once.

The target in assay [1] is T1, 3-phosphoinositide-dependent protein kinase 1 (Homo sapiens) (UniProt O15530).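 Also: values are mean inhibition of PDK1.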
T1 sequence (whole entry): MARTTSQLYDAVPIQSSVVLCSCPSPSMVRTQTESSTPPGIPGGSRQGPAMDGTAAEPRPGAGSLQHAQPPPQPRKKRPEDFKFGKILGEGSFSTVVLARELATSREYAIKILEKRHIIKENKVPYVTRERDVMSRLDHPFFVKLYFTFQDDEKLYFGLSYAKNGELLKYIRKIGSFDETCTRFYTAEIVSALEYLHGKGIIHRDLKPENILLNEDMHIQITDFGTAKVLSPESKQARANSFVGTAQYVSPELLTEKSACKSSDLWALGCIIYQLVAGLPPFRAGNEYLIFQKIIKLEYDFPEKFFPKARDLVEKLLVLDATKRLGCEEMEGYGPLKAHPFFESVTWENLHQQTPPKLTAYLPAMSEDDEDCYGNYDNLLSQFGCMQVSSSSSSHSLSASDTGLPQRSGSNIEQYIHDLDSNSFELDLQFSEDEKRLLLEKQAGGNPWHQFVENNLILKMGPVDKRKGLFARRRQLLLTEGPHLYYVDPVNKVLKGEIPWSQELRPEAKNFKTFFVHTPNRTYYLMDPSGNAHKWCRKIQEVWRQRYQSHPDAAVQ
The following applies: at 0.1 µM.

The target in assay [2] is cAMP-dependent protein kinase catalytic subunit alpha (Homo sapiens) (UniProt P17612). As to conditions: at 0.1 µM.
Assay [3] shares this target. The following applies: at 1 µM.
Assay [4] concerns the target Protein kinase C alpha type (Homo sapiens) (UniProt P17252). As to conditions: at 0.1 µM.
For assay [5] the target is unchanged. As to conditions: at 1 µM.
Assay [6] concerns the target Protein kinase C beta type (Homo sapiens) (UniProt P05771). The following applies: at 0.1 µM.
Assay [7] shares this target. The following applies: at 1 µM.
Assay [8] deals with Protein kinase C eta type (Homo sapiens) (UniProt P24723). As to conditions: at 0.1 µM.
Chain of Protein kinase C eta type (Homo sapiens) (P24723 whole entry): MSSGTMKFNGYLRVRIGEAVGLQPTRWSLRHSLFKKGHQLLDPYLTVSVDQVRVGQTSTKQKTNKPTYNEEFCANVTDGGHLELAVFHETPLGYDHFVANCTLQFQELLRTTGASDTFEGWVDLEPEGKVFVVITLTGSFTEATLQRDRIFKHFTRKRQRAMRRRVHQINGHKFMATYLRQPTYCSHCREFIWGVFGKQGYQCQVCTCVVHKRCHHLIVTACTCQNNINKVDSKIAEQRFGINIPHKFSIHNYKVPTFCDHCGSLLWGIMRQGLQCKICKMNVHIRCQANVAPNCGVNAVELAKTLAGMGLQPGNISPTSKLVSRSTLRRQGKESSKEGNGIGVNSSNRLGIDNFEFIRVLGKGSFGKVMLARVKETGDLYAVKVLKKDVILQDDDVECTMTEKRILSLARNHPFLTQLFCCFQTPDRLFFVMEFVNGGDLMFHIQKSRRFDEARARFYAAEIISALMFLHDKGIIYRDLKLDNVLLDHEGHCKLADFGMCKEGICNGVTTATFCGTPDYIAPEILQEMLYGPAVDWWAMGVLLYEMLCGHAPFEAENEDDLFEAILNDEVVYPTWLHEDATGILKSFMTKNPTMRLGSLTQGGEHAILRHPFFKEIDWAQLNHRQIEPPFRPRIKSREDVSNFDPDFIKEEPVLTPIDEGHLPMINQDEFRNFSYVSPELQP
The target is the same in assay [9]. The following applies: at 1 µM.
In assay [10] the target is Protein kinase C gamma type (Homo sapiens) (UniProt P05129). The following applies: at 0.1 µM.
Assay [11] has the same target. As to conditions: at 1 µM.
The target in assay [12] is T2, Protein kinase C iota type (Homo sapiens) (UniProt P41743).
T2 sequence (whole entry): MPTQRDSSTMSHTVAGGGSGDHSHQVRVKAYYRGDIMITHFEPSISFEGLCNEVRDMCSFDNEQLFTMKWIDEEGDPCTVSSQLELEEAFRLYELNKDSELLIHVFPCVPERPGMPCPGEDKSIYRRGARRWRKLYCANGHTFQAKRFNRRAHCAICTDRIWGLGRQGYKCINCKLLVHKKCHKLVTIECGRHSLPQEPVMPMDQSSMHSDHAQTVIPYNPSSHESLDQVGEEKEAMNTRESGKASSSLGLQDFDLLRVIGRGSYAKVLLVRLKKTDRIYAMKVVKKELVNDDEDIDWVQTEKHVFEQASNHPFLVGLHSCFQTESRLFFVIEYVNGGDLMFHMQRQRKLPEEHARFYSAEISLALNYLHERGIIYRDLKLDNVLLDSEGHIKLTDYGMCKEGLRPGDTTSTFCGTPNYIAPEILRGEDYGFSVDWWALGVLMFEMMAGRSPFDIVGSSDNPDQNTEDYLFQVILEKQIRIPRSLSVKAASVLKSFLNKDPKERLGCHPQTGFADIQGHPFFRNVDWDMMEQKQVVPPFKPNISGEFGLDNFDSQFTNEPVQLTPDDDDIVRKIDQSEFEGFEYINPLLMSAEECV
The following applies: at 0.1 µM.

The target of assay [13] is T2, Protein kinase C iota type (Homo sapiens). The following applies: at 1 µM.
For assay [14], the target named is Protein kinase C theta type (Homo sapiens) (UniProt Q04759). As to conditions: at 0.1 µM.
Chain of Protein kinase C theta type (Homo sapiens) (Q04759 whole entry, looked up): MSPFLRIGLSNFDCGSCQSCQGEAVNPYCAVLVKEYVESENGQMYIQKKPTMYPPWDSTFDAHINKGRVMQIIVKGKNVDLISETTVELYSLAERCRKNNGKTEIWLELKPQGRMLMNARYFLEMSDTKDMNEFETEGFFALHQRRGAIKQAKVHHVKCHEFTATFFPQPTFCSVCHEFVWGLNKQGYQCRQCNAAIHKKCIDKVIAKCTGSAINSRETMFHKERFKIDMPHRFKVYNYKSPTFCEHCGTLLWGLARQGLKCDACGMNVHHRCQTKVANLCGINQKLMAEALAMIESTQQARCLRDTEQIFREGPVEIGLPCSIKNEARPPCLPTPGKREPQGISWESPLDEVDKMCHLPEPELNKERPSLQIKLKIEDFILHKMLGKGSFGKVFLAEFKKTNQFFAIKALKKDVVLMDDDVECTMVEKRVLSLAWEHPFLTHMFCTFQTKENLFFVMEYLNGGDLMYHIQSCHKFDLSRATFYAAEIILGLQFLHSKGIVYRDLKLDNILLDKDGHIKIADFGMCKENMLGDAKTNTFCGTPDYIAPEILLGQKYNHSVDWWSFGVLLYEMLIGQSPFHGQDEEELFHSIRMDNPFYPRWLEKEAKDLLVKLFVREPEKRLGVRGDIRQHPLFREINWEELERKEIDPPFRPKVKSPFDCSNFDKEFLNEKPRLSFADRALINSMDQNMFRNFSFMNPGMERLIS
Assay [15] has the same target. As to conditions: at 1 µM.
Assay [16] addresses Protein kinase C beta type (Homo sapiens) (UniProt P05771). The following applies: at 0.1 µM. The source holds these as a separate data set.
For assay [17] the target is unchanged. As to conditions: at 1 µM. The source holds these as a separate data set.
The target in assay [18] is T3, Serine/threonine-protein kinase D1 (Homo sapiens) (UniProt Q15139).
T3 sequence (whole entry): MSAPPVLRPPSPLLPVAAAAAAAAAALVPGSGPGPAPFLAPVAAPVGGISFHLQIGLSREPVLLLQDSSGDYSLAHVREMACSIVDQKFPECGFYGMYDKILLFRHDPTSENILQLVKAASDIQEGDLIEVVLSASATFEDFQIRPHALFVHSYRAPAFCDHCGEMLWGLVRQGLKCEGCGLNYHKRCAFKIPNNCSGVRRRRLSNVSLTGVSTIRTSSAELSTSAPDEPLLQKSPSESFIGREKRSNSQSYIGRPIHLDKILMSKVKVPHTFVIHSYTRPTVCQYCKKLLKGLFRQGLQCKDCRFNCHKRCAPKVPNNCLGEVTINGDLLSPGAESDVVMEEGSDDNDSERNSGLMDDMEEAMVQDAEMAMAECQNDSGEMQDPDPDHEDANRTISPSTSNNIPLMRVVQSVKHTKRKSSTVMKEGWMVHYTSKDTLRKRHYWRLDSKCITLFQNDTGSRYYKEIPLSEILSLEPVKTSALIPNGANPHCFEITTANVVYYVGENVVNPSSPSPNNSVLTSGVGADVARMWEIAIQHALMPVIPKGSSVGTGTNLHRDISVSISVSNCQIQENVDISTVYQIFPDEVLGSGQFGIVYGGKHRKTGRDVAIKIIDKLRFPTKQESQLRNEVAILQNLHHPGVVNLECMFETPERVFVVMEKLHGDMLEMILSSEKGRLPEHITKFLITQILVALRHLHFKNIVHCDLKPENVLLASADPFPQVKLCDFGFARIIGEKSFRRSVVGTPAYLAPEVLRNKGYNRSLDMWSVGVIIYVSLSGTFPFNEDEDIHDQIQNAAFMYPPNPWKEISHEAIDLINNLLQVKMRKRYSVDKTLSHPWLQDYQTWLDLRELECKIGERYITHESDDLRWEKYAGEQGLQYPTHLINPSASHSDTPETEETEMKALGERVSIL
The following applies: at 0.1 µM.

The target of assay [19] is T3, Serine/threonine-protein kinase D1 (Homo sapiens). As to conditions: at 1 µM.
The target of assay [20] is T4, Serine/threonine-protein kinase D2 (Homo sapiens) (UniProt Q9BZL6).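 Also: reported percent inhibition values are means, part of the GSK PKIS kinase panel screen.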
T4 sequence (whole entry): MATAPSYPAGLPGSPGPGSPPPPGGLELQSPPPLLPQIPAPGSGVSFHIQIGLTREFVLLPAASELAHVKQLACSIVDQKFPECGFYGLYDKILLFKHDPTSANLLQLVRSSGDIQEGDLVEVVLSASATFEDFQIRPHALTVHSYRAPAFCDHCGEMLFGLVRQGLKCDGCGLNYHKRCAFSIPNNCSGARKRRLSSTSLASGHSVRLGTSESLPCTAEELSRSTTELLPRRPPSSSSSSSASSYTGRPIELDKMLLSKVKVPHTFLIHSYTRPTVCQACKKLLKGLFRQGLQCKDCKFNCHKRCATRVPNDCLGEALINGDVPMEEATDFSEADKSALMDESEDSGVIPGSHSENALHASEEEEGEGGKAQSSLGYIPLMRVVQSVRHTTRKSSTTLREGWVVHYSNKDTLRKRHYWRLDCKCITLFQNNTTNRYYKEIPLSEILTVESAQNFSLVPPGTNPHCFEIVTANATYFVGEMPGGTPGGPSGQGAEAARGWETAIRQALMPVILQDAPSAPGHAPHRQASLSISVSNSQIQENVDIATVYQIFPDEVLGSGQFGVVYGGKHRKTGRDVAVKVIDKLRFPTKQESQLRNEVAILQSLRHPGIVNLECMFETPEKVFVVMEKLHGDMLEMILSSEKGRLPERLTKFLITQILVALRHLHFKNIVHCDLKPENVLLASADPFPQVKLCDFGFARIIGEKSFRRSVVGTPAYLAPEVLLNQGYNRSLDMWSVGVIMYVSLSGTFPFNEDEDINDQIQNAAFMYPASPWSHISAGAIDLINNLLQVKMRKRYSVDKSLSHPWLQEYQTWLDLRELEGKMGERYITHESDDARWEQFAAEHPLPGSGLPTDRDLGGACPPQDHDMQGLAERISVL
As to conditions: at 0.1 µM.

Chain of Protein kinase C beta type (Homo sapiens) (P05771 2-671 limits assumed): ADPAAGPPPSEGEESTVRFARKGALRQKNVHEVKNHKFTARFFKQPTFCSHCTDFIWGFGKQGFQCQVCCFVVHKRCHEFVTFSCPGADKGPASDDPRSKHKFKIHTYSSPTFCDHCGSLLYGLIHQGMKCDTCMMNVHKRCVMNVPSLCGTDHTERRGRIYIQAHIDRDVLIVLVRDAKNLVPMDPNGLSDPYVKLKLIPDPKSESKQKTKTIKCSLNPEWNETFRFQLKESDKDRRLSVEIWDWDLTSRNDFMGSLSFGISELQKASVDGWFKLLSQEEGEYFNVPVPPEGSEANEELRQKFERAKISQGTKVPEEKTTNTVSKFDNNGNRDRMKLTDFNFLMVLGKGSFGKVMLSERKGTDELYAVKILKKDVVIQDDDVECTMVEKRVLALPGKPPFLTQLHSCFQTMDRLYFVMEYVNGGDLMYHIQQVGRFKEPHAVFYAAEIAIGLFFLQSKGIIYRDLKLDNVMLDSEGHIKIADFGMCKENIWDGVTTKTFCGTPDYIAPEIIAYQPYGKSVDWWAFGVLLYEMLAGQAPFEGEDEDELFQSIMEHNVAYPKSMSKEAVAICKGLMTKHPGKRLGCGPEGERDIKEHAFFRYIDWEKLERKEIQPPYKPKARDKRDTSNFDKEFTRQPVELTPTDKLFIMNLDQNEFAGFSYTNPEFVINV

Regarding `CNC(=O)c1ncccc1Nc1nc(Nc2cc3c(cc2OC)CCCN3C(=O)CN(C)C)nc2[nH]ccc12`, the inhibition (usually the relative decrease from the control value, in per cent) was found to be 3.18% in assay [1]; 1.72% in [2]; 2.56% in assay [3]; 1.68% in [4]; 10.7% in [5]; 1.41% in [6]. The inhibition stood at 1.37% in assay [7]; 2.78% in assay [8]; 1.52% in assay [9]; 5.68% in [10]; 20.5% in assay [11]; 1.89% in [12]. Moreover, the inhibition in assay [13] stood at 2.01%; in [14], 1.94%; in [15], 5.49%; in [16], 1.44%; in assay [17] it was 7.12%; in assay [18], 5.48%. The inhibition amounted to 24.5% in [19] and 7.16% in assay [20].

Regarding `CN1CCC(C(=O)Nc2n[nH]c3nc(-c4ccc(O)cc4)c(Br)cc23)CC1`, the inhibition in assay [1] was 0.58% and 1.23%; in assay [2], -1.53% and 1.47%; in [3] it was 1.39% and 2.8%; in [4] it was -2.91% and 0.74%; in [5] it was 7.49% and 11.2%; in assay [6], 2.04% and 0.96%. In addition, the inhibition in assay [7] was 13.9% and 10.2%; in assay [8] it was 3.63% and 1.62%; in assay [9] it was 8.67% and 3.54%; in assay [10], 4.29% and -2.24%; in assay [11], 7.76% and 8.57%; in assay [12], 3.63% and -0.08%. Moreover, the inhibition was 8.06% and 5.91% in assay [13]; 2.17% and 0.5% in [14]; 7.83% and 2.97% in assay [15]; 6.51% and 5.4% in [16]; 30.5% and 31.2% in assay [17]; 1.71% and 3.32% in assay [18]. In addition, the inhibition in [19] is 5.76% and 5.75%; in assay [20], 1.9% and 3.95%.

In the case of `COc1c(C(N)=O)cc(-c2ccc(Cl)cc2)cc1-c1ccc(S(N)(=O)=O)cc1`, the inhibition amounted to 1.2% in assay [1]; 3.03% in assay [2]; 4.3% in assay [3]; 0.59% in [4]; 1.5% in assay [5]; 0.62% in assay [6]. The inhibition is 3.84% in assay [7]; 1.17% in [8]; 5.18% in [9]; 1.45% in assay [10]; 4.7% in assay [11]; 1% in assay [12]. Further, the inhibition in [13] came out at 0.99%; in assay [14], 2.35%; in assay [15] it was 3.92%; in [16] it was 1.11%; in assay [17], 3.56%; in assay [18], 4.74%. Moreover, the inhibition in [19] was found to be 5.66%; in [20] it was 3.83%.
